TDP1 cell CPT = growth inhibition of DT40 Tdp1-/-;hTDP1 cells with camptothecin (screen for TDP1 inhibitors) | Potency, µM (highest dose often 46.2 µM), actives largely listed as inhibitors | chicken DT40 Tdp1-/-;hTDP1 cells + 20 nM CPT, ATP luminescence, 48 h | 420,000 tested, 12% active | AID 686979; also: nearly all actives have a fitted effect of over 55% in size
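Cell growth measured by CellTiter-Glo luminescence after a minimum 48 h, 37 C compound exposure with 20 nM CPT in Tdp1-knockout DT40 cells stably expressing hTDP1, seeded 400/well; qHTS titration format.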
VP16 counter = Gal4-VP16 reporter inhibition counter-screen. 310,000 tested, 3.5% active. Drosophila S2 Gal4-VP16 UAS-luciferase, luminescence, 20 h. AID 2546. Potency, µM (series often up to 53.6 µM), hits mostly inhibitors;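 also: Gal4-VP16 expression switched on by copper sulfate through the metallothionein promoter; nearly all actives have a fitted effect of over 50% in size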
LDHA block = inhibitors of human lactate dehydrogenase A; purified LDHA, NADH/diaphorase-resazurin fluorescence; active compounds read low; activity change, % (values are at about 110 or 230 µM); AID 1347041; 480,000 tested, 0.15% active; P00338; in the data active = activity change below about -30%; inconclusive = mostly about -25% to -30%
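LDH5 2 nM; NADH 0.06 mM, pyruvate 0.2 mM; 200 mM Tris pH 7.4, EDTA, Tween-20; 5 min RT. Detection: diaphorase 0.133 mg/mL + resazurin 37 µM, fluorescence ex540/em590 at 0 and 20 min; normalized to enzyme-free and DMSO wells.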
IL1B secr inh = blocks inflammasome-driven IL-1 beta release | 360,000 tested, 4.7% active | THP-1 LPS/ATP IL-1B secretion, AlphaLISA, 16 h; active compounds read low | AID 743279 | activity change, % at 57.5 µM; in the data active = activity change below about -50%; inconclusive = mostly about -30% to -49%
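THP-1 cells pretreated 1 hr with compounds (up to 57.5 uM final), then stimulated with LPS (250 ng/mL final) plus ATP (1.25 mM final); secreted IL-1B measured by AlphaLISA after 16 hr, decreased signal indicating inhibition.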
RORgamma inh = ROR gamma (mouse) transcription inhibition. P51450. Drosophila S2 Gal4-RORgamma UAS-luciferase reporter, 20 h. Potency, µM (top dose mostly 53.6 µM), usual class: inhibitors. 310,000 tested, 5.4% active. AID 2551; also: nearly all actives have a fitted effect of over 60% in size
Target sequence (P51450 whole entry, looked up, the tested form may be a part): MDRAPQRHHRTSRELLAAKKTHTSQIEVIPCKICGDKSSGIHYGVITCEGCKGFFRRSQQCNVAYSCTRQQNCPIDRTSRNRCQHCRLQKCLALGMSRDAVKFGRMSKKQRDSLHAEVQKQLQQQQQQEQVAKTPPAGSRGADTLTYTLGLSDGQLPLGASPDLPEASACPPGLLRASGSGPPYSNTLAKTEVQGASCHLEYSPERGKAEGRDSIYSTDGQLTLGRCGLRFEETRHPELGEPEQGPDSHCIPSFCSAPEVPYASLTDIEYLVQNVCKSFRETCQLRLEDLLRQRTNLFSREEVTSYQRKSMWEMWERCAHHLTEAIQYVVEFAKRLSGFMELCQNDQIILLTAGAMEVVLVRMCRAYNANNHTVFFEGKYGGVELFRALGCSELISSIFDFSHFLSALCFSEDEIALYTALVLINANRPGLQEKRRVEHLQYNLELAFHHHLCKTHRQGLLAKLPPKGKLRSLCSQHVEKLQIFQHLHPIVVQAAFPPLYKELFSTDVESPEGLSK
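Luciferase reporter read in Schneider cells carrying Gal4-RORγ (mouse) and UAS-Photinus luciferase; cells given compound 1 h before 700 uM copper sulfate induction, then incubated 20 h at ambient temperature.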
TDP1 cell noCPT = qHTS for Inhibitors of human tyrosyl-DNA phosphodiesterase 1 (TDP1): qHTS in cells in absence of CPT; DT40 Tdp1-/- hTDP1 cells, no CPT, ATP luminescence, 48 h; Potency, µM (titrated, usually from 46.2 µM), hits mostly inhibitors; 420,000 tested, 15% active; also: nearly all actives have a fitted effect of over 55% in size
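Luminescent ATP content (CellTiter-Glo) served as the growth readout. Knockout chicken DT40 cells expressing human TDP1 were exposed to compounds without camptothecin for a minimum 48 hr at 37 °C.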
Large screens that a line does not name were inactive. A selection: hits, their analogues and other compounds. The true share with any hit is near 18%. Unless noted, calls follow the shape of the dose curve; as a rule, active = well fitted curve in the direction sought with a large enough effect; inconclusive = small, poorly fitted or top-dose-only effect, or another doubt; inactive = no such curve, though single readings can be large; an effect the other way counts as inactive or inconclusive.

O=C(Nc1ccccc1N1CCN(C(=O)c2ccc(Cl)cc2)CC1)c1ccc([N+](=O)[O-])o1	TDP1 cell CPT 20.6µM, VP16 counter inconclusive, IL1B secr inh -76.2, TDP1 cell noCPT inconclusive
O=C(/C=C/c1cccc(Cl)c1)c1ccc(O)cc1	none (no result: TDP1 cell CPT, VP16 counter, IL1B secr inh, RORgamma inh, TDP1 cell noCPT)
CC1CC(C(C)(C)C(C)C)CC/C1=N\O (stereo unspecified)	none (no result: TDP1 cell CPT, VP16 counter, IL1B secr inh, RORgamma inh, TDP1 cell noCPT)
COc1ccccc1Cc1c(-c2cccc(Br)c2)nc2c(C)cc(Br)cn12	TDP1 cell CPT 16µM, TDP1 cell noCPT 23µM (no result: VP16 counter, RORgamma inh)
CCN1C/C(=C\c2cc(OC)c(OC)c(OC)c2)C2=NN(c3ccccc3)C(c3cc(OC)c(OC)c(OC)c3)C2C1 (stereo unspecified)	TDP1 cell CPT 6.5µM, TDP1 cell noCPT 5.8µM (no result: VP16 counter, RORgamma inh)
O=C(Nc1ccc(NC(=O)c2ccccc2F)cn1)c1ccco1	TDP1 cell CPT inconclusive, VP16 counter 12.6µM, RORgamma inh 14.1µM, TDP1 cell noCPT inconclusive
COCCNC(=O)c1ccc2c(=O)n(Cc3ccco3)c(SCC(=O)NC3CCCCC3)nc2c1	none
COc1ccc(CC(=O)N2N=C(C)CC2(O)C(F)(F)F)cc1OC (stereo unspecified)	VP16 counter inconclusive, RORgamma inh inconclusive
N#Cc1ccc(NC(=O)CCCc2cccs2)cc1	none (no result: TDP1 cell CPT, VP16 counter, IL1B secr inh, RORgamma inh, TDP1 cell noCPT)
COc1cccc2oc3ccc(C#CC4(N)CCCCC4)cc3c(=O)c12	TDP1 cell CPT 7.3µM, VP16 counter inconclusive, IL1B secr inh -97, RORgamma inh inconclusive, TDP1 cell noCPT 3.7µM
C=CCn1c(-c2ccc(Cl)cc2)c[nH]c1=S	VP16 counter 2.8µM, RORgamma inh 2µM, TDP1 cell noCPT inconclusive
CCN1CCN(c2c(Cl)cccc2NC(=O)c2ccc([N+](=O)[O-])cc2)CC1	none
CCOC(=O)c1c(NC(=O)C2COc3ccccc3O2)sc(C(C)=O)c1C (stereo unspecified)	TDP1 cell CPT 7.31µM, TDP1 cell noCPT 6.51µM
NC(=O)N/N=C\c1cc(Br)ccc1O	TDP1 cell noCPT inconclusive
Cc1ccc(SC[C@H](C)CN2CC[C@H](C)CCC2=O)cc1	TDP1 cell CPT 12.6µM, TDP1 cell noCPT 17.8µM
CCCn1c(=O)c2ccccc2n2c(SCC(=O)NCc3cccs3)nnc12	TDP1 cell CPT inconclusive, TDP1 cell noCPT 15µM
CCOc1cc(C)nc(NCCc2ccc(OC)c(OC)c2)n1	TDP1 cell CPT inconclusive, IL1B secr inh -57, TDP1 cell noCPT 20µM
Cc1ccccc1CS(=O)(=O)c1nnc([C@H](CC(C)C)NC(=O)OC(C)(C)C)o1	TDP1 cell CPT 2.2µM, VP16 counter 4.5µM, IL1B secr inh -67, RORgamma inh 7.1µM, TDP1 cell noCPT 2.8µM
CCCNc1c(NC(=O)NCc2ccc(C)cc2)c(=O)oc2ccccc12	none (no result: TDP1 cell CPT, VP16 counter, IL1B secr inh, RORgamma inh, TDP1 cell noCPT)
CSc1ccc(/C=N/N2CCN(C)CC2)cc1	none
CC(C)C(OC(=O)Cc1c[nH]c2ccccc12)C(=O)NC(N)=O (stereo unspecified)	none (no result: TDP1 cell CPT, VP16 counter, IL1B secr inh, RORgamma inh, TDP1 cell noCPT)
CCCN1C(=O)/C(=C/c2ccc(OCC(=O)OCC)cc2)NC1=S	RORgamma inh inconclusive
O=S(=O)(c1ccc2ccccc2c1)N1CCC(c2nc(-c3ccncc3)no2)CC1	TDP1 cell CPT 16µM, VP16 counter inconclusive, RORgamma inh inconclusive, TDP1 cell noCPT 9.2µM
COc1ccc(NC(=O)N(Cc2cc3cc(OC)ccc3[nH]c2=O)CC2CCCO2)cc1 (stereo unspecified)	TDP1 cell CPT inconclusive, TDP1 cell noCPT inconclusive
CCOc1ccc(C2C(C#N)=C(C)NC3=C2C(=O)c2ccccc23)cc1 (stereo unspecified)	TDP1 cell CPT 21µM, TDP1 cell noCPT 15µM
CC(=O)NNC(=S)Nc1ccccc1	none (no result: TDP1 cell CPT, VP16 counter, IL1B secr inh, RORgamma inh, TDP1 cell noCPT)
Cc1[nH]nc(-c2ccc(OCc3cnn(-c4ccccc4)c3)c(C)c2O)c1Oc1ccccc1	VP16 counter inconclusive, RORgamma inh 7.9µM, TDP1 cell noCPT inconclusive
COCCCNC(=O)CN1C(=O)/C(=C/c2ccccc2)Sc2ccccc21	TDP1 cell CPT inconclusive, TDP1 cell noCPT 15µM

Assay outcomes from PubChem BioAssay.
